According to the supplement of paper PMC7530171:
Counter-ions that a name gives are not always drawn. ± gives the standard deviation.

These compounds were tested on THP-1 macrophages infected with Mycobacterium tuberculosis H37Rv (assay: intracellular M.tb growth inhibition relative to DMSO (0) and 4 uM bedaquiline (100); higher = stronger inhibition of intracellular bacterial growth). Conditions: 10 µM; 4 days.
Procedure: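 OICR kinase inhibitor library screened in duplicate at 10 uM against THP-1 macrophages (PMA-differentiated) infected with M. tuberculosis H37Rv-pTEC27 (tdTomato RFP), 4 days at 37 C. Rows with complete host cell loss (placeholder inhibition 0, cell loss 100) were removed.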

Compound | intracellular M.tb growth inhibition [%]
COc1cc(C[C@H]2C(=O)OC[C@@H]2Cc2ccc(OC)c(OC)c2)ccc1O [Arctigenin] | 46 ± 8.1
COc1ccc(OC)c2c(=S)c3ccccc3[nH]c12 | -14.9 ± 44
COc1cc2nccc(Oc3ccc(NC(=O)C4(C(=O)Nc5ccc(F)cc5)CC4)cc3)c2cc1OC | 94.8 ± 23
COc1cc2nccc(Oc3ccc(NC(=O)NC4CC4)c(Cl)c3)c2cc1C(N)=O | -42.3 ± 140
Nc1nccc(-c2ccc3noc(-c4ccc(Cl)cc4)c3c2)n1 [PIM 1 Inhibitor 2] | 20.6 ± 8.4
Cc1cc(Nc2ncc3cc(-c4c(Cl)cccc4Cl)c(=O)n(C)c3n2)ccc1F | 4.79 ± 6.8
Cc1cn(-c2cc(NC(=O)c3ccc(C)c(Nc4nccc(-c5cccnc5)n4)c3)cc(C(F)(F)F)c2)cn1 [Nilotinib] | -5.88 ± 8.3
Clc1ccc(Nc2nnc(Cc3ccncc3)c3ccccc23)cc1 [Vatalanib dihydrochloride] | -2.9 ± 24
NS(=O)(=O)c1nn2cc(-c3ccccc3)nc2s1 | 42.3 ± 16
COc1nccc(-c2c(-c3ccc(F)cc3)ncn2C2CCC(O)CC2)n1 (stereo not given) | 1.01 ± 15
COc1cc2c(N3CCN(C(=O)Nc4ccc(OC(C)C)cc4)CC3)ncnc2cc1OCCCN1CCCCC1 | 53 ± 8
NC(=O)Nc1cc(-c2cccc(F)c2)sc1C(=O)N[C@H]1CCCNC1 | -218 ± 310
CCCS(=O)(=O)Nc1ccc(F)c(C(=O)c2c[nH]c3ncc(Cl)cc23)c1F | 30.7 ± 35
Cc1cc(C)c(/C=C2\C(=O)Nc3ccccc32)[nH]1 | 8.19 ± 12
Fc1ccc(Cl)cc1-c1nc(Nc2ccncc2)c2nccnc2n1 | 36.5 ± 10
CCN(CCO)CCCOc1ccc2c(Nc3cc(CC(=O)Nc4cccc(F)c4)[nH]n3)ncnc2c1 | -51.3 ± 83
c1cc(OCCN2CCCCC2)cc(-c2n[nH]c3ccc(-c4nnc[nH]4)cc23)c1 | -65.3 ± 120
CC1(C)CNc2cc(NC(=O)c3cccnc3NCc3ccncc3)ccc21 [Motesanib diphosphate salt] | 44.9 ± 27
CO[C@H]1C[C@@H]2CC[C@@H](C)[C@@](O)(O2)C(=O)C(=O)N2CCCC[C@H]2C(=O)O[C@H]([C@H](C)C[C@@H]2CC[C@@H](OCCO)[C@H](OC)C2)CC(=O)[C@H](C)/C=C(\C)[C@@H](O)[C@@H](OC)C(=O)[C@H](C)C[C@H](C)/C=C/C=C/C=C/1C [Everolimus] | 3.03 ± 13
CS(=O)(=O)CCNCc1nc(-c2ccc3ncnc(Nc4ccc(OCc5cccc(F)c5)c(Cl)c4)c3c2)cs1 | 37.8 ± 12

Compound | intracellular M.tb growth inhibition [%]
Nc1cccc(-c2cc3c(Oc4cccc(O)c4)ncnc3[nH]2)c1 | -14.2 ± 26
Cn1c(=O)c(Oc2ccc(F)cc2F)cc2cnc(NC3CCOCC3)nc21 | -140 ± 130
c1ccc(-c2[nH]ncc2-c2ccnc3ccccc23)nc1 | 2.68 ± 17
CCOc1cc2ncc(C#N)c(Nc3ccc(OCc4ccccn4)c(Cl)c3)c2cc1NC(=O)/C=C/CN(C)C [Neratinib] | -146 ± 210
NCc1ccc(Nc2ncc(F)c(Nc3ccccc3)n2)cc1 [Dianilinopyrimidine_01] | 99.2 ± 230
N#C/C(=C\c1ccc(O)c(O)c1)C(=O)NCc1ccccc1 | 9.47 ± 28
NC(=O)c1ccc(-c2nc(-c3ccc4c(c3)OCCO4)c(-c3ccccn3)[nH]2)cc1 | -106 ± 81
CCOc1cc(/C=C(\C#N)C(N)=O)cc(CSc2ccccc2)c1O | -116 ± 140
CC(C)(C)c1nc2c3cc[nH]c(=O)c3c3cc(F)ccc3c2[nH]1 [Merck-5] | -268 ± 290
Oc1cccc(-c2nc(N3CCOCC3)c3oc4ncccc4c3n2)c1 | -62.7 ± 17
COc1ccc(Cl)cc1NC(=O)Nc1cc(C)nc2ccccc12 | 59.1 ± 9.6
CN1CCC(CNc2ccc3ncc(-c4cccc(OC(F)(F)F)c4)n3n2)CC1 | 89.1 ± 24
O=C(NC1CCNCC1)c1n[nH]cc1NC(=O)c1c(Cl)cccc1Cl | 29.6 ± 42
CNC(=O)c1cc(Oc2ccc(NC(=O)Nc3ccc(Cl)c(C(F)(F)F)c3)c(F)c2)ccn1 | 50.6 ± 65
Cc1[nH]c(/C=C2\C(=O)Nc3ccc(S(=O)(=O)Cc4c(Cl)cccc4Cl)cc32)c(C)c1C(=O)N1CCC[C@@H]1CN1CCCC1 | 51 ± 13
COc1ccc(-c2ccc3c(N4CCOCC4)nc(N4C[C@@H](C)O[C@@H](C)C4)nc3n2)cc1CO | -282 ± 370
Cn1cnc2c(NCc3ccccc3)nc(NCCO)nc21 [Olomoucine] | -10.5 ± 23
C=CC(=O)Nc1cccc(Oc2nc(Nc3ccc(N4CCN(C)CC4)cc3OC)ncc2Cl)c1 | -39 ± 120
O=C1NCc2c1c1c3ccccc3[nH]c1c1[nH]c3ccccc3c21 | 37.2 ± 30
CCCCCCCC(=O)OCCOC(=O)CCCCCCC [Dioctanoylglycol] | 0.763 ± 3
